According to PubChem BioAssay (NCI):
About 83,000 compounds went through this panel and 20% of them were active in at least one assay; those are over-represented in the sample as a whole.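 Interpretation: 100, growth as untreated; towards 0, rising growth inhibition; 0, no net growth; 0 to -100, cell death. Compounds scoring below 10 were considered active.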 Unmarked numbers belong to inactive results. Calls of active or inactive are those of the source.

System: SK-MEL-28 melanoma
Experiment: NCI-60 one-dose screen, 48 h (100 = growth as untreated, 0 = no growth, -100 = all killed)
Conditions: 10 µM unless noted

In the case of `Cn1cc(-c2cc3nc(-c4cn(C)c5ncccc45)cc(N)n3n2)c2cc(Cl)ccc21`, the growth is reported as -99.9% (active).
`Brc1ccc(N/N=C/c2c[nH]c3ccc(Br)cc23)nc1` was tested, and the growth was -50.7% (active).
`COc1ccc(-c2ccnc(SCc3cc4ccccc4[nH]c3=O)n2)cc1OC` was tested, and the growth was 9.54% (active).
With `COc1ccc2c(c1)c(/C=N/Nc1ccc3ccccc3n1)cn2C` the growth was -1.59% (active).

Point of comparison: `O=C(c1ccc(OCCN2CCOCC2)cc1)C1[C@H](c2ccc(Cl)cc2)[C@@H](c2ccccc2)NC12C(=O)Nc1ccc(Cl)cc12` (some centres not stated), growth 51.7%. Against it:
- CC12CC[C@@H]3[C@]4(C)COC(c5c(F)cccc5F)O[C@@H]4CC[C@@]3(C)[C@@H]1CC(C1=CCOC1=O)O2 (some centres not stated) — higher, 88.8%
- Cc1nc(Nc2ncc(C(=O)Nc3c(C)cccc3Cl)s2)cc(N2CCN(CCCNC(=O)COc3ccc(C4CCC(=O)NC4=O)cc3)CC2)n1 (configuration not stated) — higher, 89.4%
- Cn1cc(NC(=O)c2cc(NC(=O)c3ccc(/C=C/c4ccccc4)cc3)cn2C)cc1C(=O)NCCCN1CCOCC1 — lower, 32.5%
- Cc1ccccc1[C@H]1C(C(=O)c2ccc(Cl)cc2)C2(N[C@@H]1c1ccccc1)C(=O)Nc1ccc(Br)cc12 (some centres not stated) — lower, 41%
- C=C1CCC2C3(C)COC(c4ccccc4)OC3CCC2(C)C1CC(Sc1ccccc1)C1=CCOC1=O (configuration not stated) — higher, 82.5%
- Clc1cccc(N/N=C/c2c[nH]c3ccc(Br)cc23)n1 — lower, 49.1%
- COc1c(F)ccc(C(=O)Nc2ccc3nc(NC(=O)C4CCCN(S(=O)(=O)c5cccc(C(F)(F)F)c5)C4)sc3c2)c1F (configuration not stated) — higher, 98.2%
- O=c1oc2ccc(Br)cc2cc1C1=CSc2nc3sc4c(c3c(=O)n2N=C1)CCCC4 — higher, 105%
- CC(=O)/C=C/c1cccc2c1C(=O)NC(C)(c1cc3cc(Br)ccc3oc1=O)N2 (configuration not stated) — higher, 58.8%
- O=c1[nH]c(=O)c2c(-c3cc4ccccc4oc3=O)ccnc2[nH]1 — higher, 115%
- O=C(/C=C/Nc1ccc2oc(=O)ccc2c1)c1cc2cc(Br)ccc2oc1=O — higher, 112%
- CC1(c2cc3cc(Cl)ccc3oc2=O)NC(=O)c2c(/C=C/C(=O)OC3CC4CCC3(C)C4(C)C)cccc2N1 (configuration not stated) — higher, 75.4%
- CC12CC[C@@H]3[C@]4(C)COC(c5cn[nH]c5-c5cccc(Br)c5)O[C@@H]4CC[C@@]3(C)[C@@H]1CC(C1=CCOC1=O)O2 (some centres not stated) — lower, 34%
- O=C(c1ccc(OCCN2CCOCC2)cc1)C1[C@H](c2ccc(Cl)cc2)[C@@H](c2ccccc2)NC12C(=O)Nc1ccc(Br)cc12 (some centres not stated) — lower, 44.1%
- CN(C)CCOc1ccc(C(=O)C2[C@H](c3ccc(Cl)cc3)[C@@H](c3ccccc3)NC23C(=O)Nc2ccc(Br)cc23)cc1 (some centres not stated) — lower, 37.6%
- O=c1[nH]c2ccc(Cl)cc2cc1CSc1nccc(-c2ccc(Cl)cc2)n1 — lower, 46.1%
- COc1cccc(/C=C/c2nc3ccccc3c(=O)n2CC(=O)Nc2ccc(Cl)cc2)c1 — higher, 99.2%
- CCCSc1nc(Nc2ccc(S(N)(=O)=O)cc2)c(C#N)c(-c2cc(OC)c(OC)c(OC)c2)n1 — lower, 35.8%
- CC(/C=C1\SC(=S)N(CCCC(=O)NC(CC(C)C)C(=O)O)C1=O)=C\c1ccccc1 (configuration not stated) — higher, 94.8%
- COc1ccc(/C=C/c2nc3ccccc3c(=O)n2CC(=O)Nc2ccc(Cl)cc2)cc1 — higher, 93%
- Cn1cc(-c2cc(N)n3nc(-c4cn(C)c5ncccc45)cc3n2)c2cccnc21 — higher, 106%
- Cc1ccc([C@H]2C(C(=O)c3ccc(Cl)cc3)C3(N[C@@H]2c2ccccc2)C(=O)Nc2ccc(Cl)cc23)cc1 (some centres not stated) — higher, 69.4%
- O=C(Cn1c(/C=C/c2ccccc2)nc2ccccc2c1=O)Nc1ccc(Cl)cc1 — higher, 108%
- CC12CC[C@@H]3[C@]4(C)COC(c5cn[nH]c5-c5cccc(Cl)c5)O[C@@H]4CC[C@@]3(C)[C@@H]1CC(C1=CCOC1=O)O2 (some centres not stated) — lower, 36.3%
- CCCCSc1nc(Nc2ccc(S(N)(=O)=O)cc2)c(C#N)c(-c2cc(OC)c(OC)c(OC)c2)n1 — lower, 35.1%
- CCOC(=O)/C=C/c1cccc2c1C(=O)NC(C)(c1cc3cc(Cl)ccc3oc1=O)N2 (configuration not stated) — higher, 53.9%
- CC(C)c1sc(NC(=O)c2cc(NC(=O)c3cc(NC(=O)c4nccn4C)cn3C)cn2C)nc1C(=O)NCCCN(C)C — higher, 99%
